Results as given in PubChem BioAssay AID602393 (Broad Institute, 2012).
About 7,000 (2%) of roughly 350,000 compounds were called active. This excerpt belongs to a sample that is enriched for actives. Unmarked numbers belong to inactive results. Cut-off read from the data, not from the text of the source: active = activation above about 40%; inconclusive = no clear call, values can overlap the other calls; inactive = below that.

Assay: Bmi1 luciferase reporter increase in mESCs, primary screen, esBAF inhibitor project, mouse ES cells, Bmi1 luciferase knock-in, single point (AID 602393);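 note: 0% = median of the plate's neutral control wells and 100% = double that signal; a rise in the Bmi1 reporter signal indicates esBAF inhibition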
Conditions: 24 h, at 12.5 µM, hits give high values, 100% = twice the neutral-well signal

Compound | reporter increase
COc1ccc(Cc2nnc(NC(=O)Cc3cccs3)s2)cc1 | -12.5%
C[C@@H]1CN([C@H](C)CO)S(=O)(=O)c2ccc(C3=CCCC3)cc2O[C@H]1CN(C)C(=O)CC1CC1 | -4.31%
Cc1ccc(-c2csc(N(Cc3ccco3)C(=O)c3cccs3)n2)cc1 | 2.94%
Oc1ccccc1-c1cc(-c2ccc(Cl)cc2)n[nH]1 | 21.6%
O=C(C[C@@H]1CC[C@H]2[C@@H](COC[C@@H](O)CN2S(=O)(=O)c2cccc(Cl)c2)O1)N1CCCCC1 | -2.86%
CCc1nc(N2CCN(C(C)=O)CC2)c2c3c(sc2n1)CCCC3 | -4.58%
CCCNC(=O)N1[C@H](C#N)[C@@H](c2ccccc2)[C@H]1CO | -3.13%
COCC(=O)Nc1ccc2c(c1)C(=O)N(C)[C@@H]1CC[C@@H](CC(=O)NCCCN(C)C)O[C@@H]1CO2 | 12.8%
O=C(Nc1ccncc1)c1cc2ccccc2o1 | 75.6% (active)
COc1ccc(C(C)(O)c2nc(-c3ccc(C)c(C)c3)cs2)cc1 (stereo unspecified) | -1.35%
C[C@H](CO)N1C[C@H](C)[C@H](CN(C)S(C)(=O)=O)Oc2c(NC(=O)Nc3cccc4ccccc34)cccc2C1=O | -0.771%
C[C@@H]1CN([C@@H](C)CO)S(=O)(=O)c2ccc(C#CC3CCCC3)cc2O[C@H]1CN(C)S(C)(=O)=O | 20.1%
N#CCSc1nc(-c2ccccc2)nc2ccc(F)cc12 | -3.61%
NS(=O)(=O)c1ccc(N=Nc2c(O)[nH]c3ccc(Br)cc23)cc1 | -6.6%
CSc1ccccc1OCc1cc(C(=O)N(C)CCc2c(C)n[nH]c2C)no1 | -2.74%
CC(C)(C)C1CCC(=NNC(=O)c2cc(-c3ccccc3)n[nH]2)CC1 (stereo unspecified) | -0.812%
CO[C@@H]1CC[C@@H]2CCOc3ccc(C#N)cc3C(=O)N(C)C[C@H](c3ccccc3)CC(=O)N(C)C[C@H]1O2 | -4.55%
COc1ccc(C(O)c2nc(-c3ccc4c(c3)OCO4)cs2)cc1 (stereo unspecified) | 11.6%
O=c1cc(Cn2nnc(-c3ccc(Cl)cc3)n2)nc2sccn12 | 7.92%
C/C(=C\C(=O)c1cccnc1)Nc1ccc(C)c(C)c1 | 64.2% (active)
Cc1noc(C)c1NC(=O)Nc1ccc2c(c1)C(=O)N([C@H](C)CO)C[C@H](C)[C@H](CN(C)S(=O)(=O)c1cccs1)O2 | 1.55%
CC(C)CC#Cc1cnc2c(c1)C(=O)N([C@@H](C)CO)C[C@@H](C)[C@@H](CN(C)S(=O)(=O)c1cccs1)O2 | -1.12%
Cc1ccc(N2CCN(/N=C/c3cccs3)CC2)cc1 | 13.6%
COc1ccc(OC)c(NC(=O)Cc2cccs2)c1 | 0.423%
COc1cccc(NC(=O)CSc2nnc(Cc3ccc(OC)c(OC)c3)o2)c1 | -6.14%
O=C(CCNC(=O)c1ccccc1)Nc1nc2ccccc2s1 | 59.5% (active)

Compound | reporter increase
O=C(C[C@@H]1C=C[C@H](NC(=O)C2CCOCC2)[C@H](CO)O1)NCc1ccncc1 | 5.38%
O=C(NCc1cn2ccsc2n1)Nc1cccc(Cl)c1 | 28.5%
O=c1c2cc(Br)ccc2nc(-c2cccc(Cl)c2)n1O | -7.05%
Cc1ccc(NC(=O)c2ccc(Cl)nc2)cc1S(=O)(=O)N1CCOCC1 | 0.751%
O=C(c1cccc(F)c1)N1CC[C@@H]2[C@@H](CO)Nc3ccc(C#Cc4cccc(F)c4)cc3[C@@H]21 | 2.36%
CNC[C@H]1OCCCC[C@@H](C)Oc2ccc(NC(=O)c3ccccc3)cc2C(=O)N([C@@H](C)CO)C[C@H]1C | 9.15%
C[C@@H]1CN([C@H](C)CO)C(=O)c2cc(NC(=O)c3ccncc3)ccc2O[C@H]1CN(C)C(=O)Nc1ccc(C(F)(F)F)cc1 | 8.53%
CCC(=O)NC(=Nc1nc2ccccc2s1)NC(=O)CC | 65.4% (active)
CO[C@@H]1CN(C)C(=O)c2cc(NC(=O)c3ccc(F)cc3)ccc2OC[C@H](C)NC[C@@H]1C | 2.56%
Cc1ccc(C)c(N2CCN(C(=O)CCc3nc(-c4cccc(C(F)(F)F)c4)no3)CC2)c1 | 61.9% (active)
C[C@@H]1CCCCO[C@@H](CN(C)Cc2ccncc2)[C@H](C)CN([C@H](C)CO)C(=O)c2cc(N(C)C)ccc2O1 | -12.3%
COc1ccc(C(=O)Nc2nncs2)c(OC)c1 | 72.1% (active)
Cc1cc(C(=O)NCCc2ccc(Cl)cc2)c(C)o1 | 55.1% (active)
CCOC(=O)C1(CCOc2ccccc2)CCN(Cc2cc(OC)cc(OC)c2)CC1 | -7.06%
COc1ccc(/C=C2/C(=O)N(c3ccccc3)N=C2C)c(OC)c1 | -1.3%
CC(C)CC#Cc1cnc2c(c1)C(=O)N([C@H](C)CO)C[C@H](C)[C@@H](CN(C)C(=O)Cc1cccnc1)O2 | -2.07%
C[C@@H]1CN([C@@H](C)CO)C(=O)c2cc(C#CCN(C)C)cnc2O[C@@H]1CN(C)Cc1ccccn1 | -9.33%
COc1ccc(C(=O)NC(=S)NNC(=O)CCc2ccccc2)cc1 | 50.7% (active)
C[C@@H]1CN([C@@H](C)CO)C(=O)c2cc(NC(=O)Nc3cccc4ccccc34)ccc2O[C@@H](C)CCCCO[C@@H]1CN(C)S(=O)(=O)c1ccc(Cl)cc1 | 2.17%
CNC[C@H]1Oc2cc(-c3cccnc3)ccc2S(=O)(=O)N([C@@H](C)CO)C[C@H]1C | 3.67%
O=c1oc(-c2ccco2)nc2sc3c(c12)CCCCC3 | 57.3% (active)
CSc1ccccc1NC(=O)c1cnc2sc(C)cn2c1=O | 68.8% (active)
c1ccc2c(c1)CCc1snnc1-2 | -3.35%
C[C@H](CO)N1C[C@H](C)[C@H](CN(C)C(=O)Nc2ccc3c(c2)OCO3)Oc2ccc(NS(=O)(=O)c3ccc(Cl)cc3)cc2CC1=O | 4.87%
C/C=C/c1cnc2c(c1)C(=O)N([C@H](C)CO)C[C@@H](C)[C@H](CN(C)Cc1cccc(C(=O)O)c1)O2 | -4.01%
C=CCSc1nnc(N2C(=O)C(O)=C(C(=O)c3ccco3)C2c2ccc(F)cc2)s1 (stereo unspecified) | 10.6%

Compound | reporter increase
COc1cccc(-c2noc(C3CCCN(C(=O)c4ccc(F)cc4)C3)n2)c1 (stereo unspecified) | 5.64%
Cc1ccc(-c2csc(NC(=O)C3=COCCO3)n2)cc1C | 43.9% (active)
O=C(O)C[C@H]1C[C@@H]2c3cc(NC(=O)Nc4ccc(C(F)(F)F)cc4)ccc3O[C@@H]2[C@@H](CO)O1 | 2.29%
Oc1[nH]c2ccc(Br)cc2c1N=Nc1nn[nH]n1 | 6.07%
CN1C(=O)c2cc(NC(=O)c3cscn3)ccc2OC[C@H]2O[C@@H](CC(=O)NCC3CC3)CC[C@H]21 | 1.7%
COc1ccc(/C(N)=N/OC(=O)CCCc2ccccc2)cc1 | 22.2%
CCOC(=O)c1c(C)[nH]c(C(=O)OCC(=O)c2ccc(OC)cc2OC)c1C | 6.18%
Cc1nc(-c2ccccc2)sc1-c1nc(-c2ccccc2)ncc1S(=O)(=O)c1ccccc1 | -0.228%
CN1c2ccc(C#Cc3cccnc3)cc2[C@@H]2[C@@H](CCN2S(=O)(=O)c2ccccc2)[C@H]1CO | 11.3%
COc1cccc(NC(=O)N(C)C[C@H]2OCc3ccccc3-c3ccccc3C(=O)N([C@H](C)CO)C[C@@H]2C)c1 | 4.73%
CCOc1ccc(OCc2ccc(C(=O)Nc3cccc(C)n3)o2)cc1 | 37.5%
O=C(c1noc2c1CCCC2)N1CCc2ccccc2C1 | 63.6% (active)
COCC(=O)N1C[C@H]2[C@@H](c3ccccc31)[C@@H](CO)N2Cc1ccccc1 | -3.85%
C[C@H](CO)N1C[C@H](C)[C@H](CN(C)C(=O)CCC(F)(F)F)OCCCC[C@H](C)Oc2ccc(NS(=O)(=O)c3ccc(F)cc3)cc2C1=O | -0.446%
CCC(CC)c1nnc(NC(=O)C2CCN(C(=O)c3ccco3)CC2)s1 | 3.96%
Cc1cc(C)c(C)c(S(=O)(=O)N2CCN(C(=O)c3ccc4c(=O)n5c(nc4c3)CCC5)CC2)c1C | -1.07%
CCN(CC)S(=O)(=O)c1ccc(-c2cn3ccc(C)cc3n2)cc1 | 42.3% (active)
Cc1ccccc1S(=O)(=O)NCC[C@@H]1CC[C@H](NC(=O)C2CC2)[C@@H](CO)O1 | -5.25%
C[C@@H]1CCCCO[C@H](CN(C)C(=O)Cc2ccccc2)[C@@H](C)CN([C@@H](C)CO)C(=O)c2cc(NC(=O)c3ccccc3)ccc2O1 | -0.116%
C[C@@H]1CN([C@@H](C)CO)C(=O)Cc2cc(NC(=O)Nc3ccc4c(c3)OCO4)ccc2O[C@H]1CN(C)S(=O)(=O)c1ccc(F)cc1 | -0.705%
COc1cccc(NC(=O)COC(=O)/C=C/c2ccco2)c1 | -3.7%
Cc1cc(C)nc(NC(=O)Nc2ccccc2C(F)(F)F)n1 | -6.57%
COCC#Cc1cnc2c(c1)C(=O)N([C@@H](C)CO)C[C@@H](C)[C@H](CN(C)C(=O)Nc1ccccc1OC)O2 | -2.03%
COc1ccc(C=C(C#N)C#N)c(CSc2ccccn2)c1 | -8.92%
